Compounds without any hit were thinned out: in the full panel of roughly 83,000, 20% have a hit.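 The test compound was applied at a single concentration to cells in 96-well plates for 48 hours, and percent growth was recorded.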 Values without a mark were called inactive. The source made the active and inactive calls. How the source made its calls: active means growth percent below 10; inactive means the rest.
Experiments:
Assay in all cases: NCI-60 one-dose screen, 48 h (100 = growth as untreated, 0 = no growth, -100 = all killed)
Details in all cases: 10 µM unless noted
SK-MEL-2 melanoma = system: SK-MEL-2 melanoma
EKVX NSCLC = system: EKVX NSCLC
SN12C renal = system: SN12C renal
UO-31 renal = system: UO-31 renal
TK-10 renal = system: TK-10 renal
ACHN renal = system: ACHN renal
CAKI-1 renal = system: CAKI-1 renal
A498 renal = system: A498 renal
CCRF-CEM leukemia = system: CCRF-CEM leukemia
MOLT-4 leukemia = system: MOLT-4 leukemia
RPMI-8226 leukemia = system: RPMI-8226 leukemia
OVCAR-8 ovarian = system: OVCAR-8 ovarian
OVCAR-5 ovarian = system: OVCAR-5 ovarian
OVCAR-4 ovarian = system: OVCAR-4 ovarian
SK-OV-3 ovarian = system: SK-OV-3 ovarian
IGROV1 ovarian = system: IGROV1 ovarian
OVCAR-3 ovarian = system: OVCAR-3 ovarian
HS 578T breast = system: HS 578T breast
NCI/ADR-RES ovarian = system: NCI/ADR-RES ovarian

O=C(N/N=C/c1ccc(Cl)cc1)c1ccc(C(F)(F)F)nc1Nc1cccc(C(F)(F)F)c1 was tested, and the growth (SK-MEL-2 melanoma) was 25.8%, the growth (EKVX NSCLC) was 17.7% and the growth (SN12C renal) was 4.9% (active). The growth (UO-31 renal) was 10%, the growth (TK-10 renal) was 26.6% and the growth (ACHN renal) was 13%. The growth (CAKI-1 renal) was -5.88% (active), the growth (A498 renal) was 12.6% and the growth (CCRF-CEM leukemia) was 33.9%. The growth (MOLT-4 leukemia) was 2.2% (active), the growth (RPMI-8226 leukemia) was 3.59% (active) and the growth (OVCAR-8 ovarian) was 24%. For the same compound, the growth (OVCAR-5 ovarian) was 28%, the growth (OVCAR-4 ovarian) was 18.6% and the growth (SK-OV-3 ovarian) was 23.8%. For the same compound, the growth (IGROV1 ovarian) was 21.1%, the growth (OVCAR-3 ovarian) was -45.2% (active) and the growth (HS 578T breast) was 4.32% (active). For the same compound, the growth (NCI/ADR-RES ovarian) was -36.2% (active).
In the case of O=c1ccc(N=Nc2ccc([N+](=O)[O-])cc2)ccc1O, the growth (SK-MEL-2 melanoma) is reported as 28.1%, the growth (EKVX NSCLC) is reported as 5.14% (active) and the growth (SN12C renal) is reported as 4.86% (active). For the same compound, the growth (UO-31 renal) was 17.1%, the growth (TK-10 renal) was 47.9% and the growth (ACHN renal) was 16.5%. It also gave a growth (CAKI-1 renal) of 20.2%, a growth (A498 renal) of 103% and a growth (CCRF-CEM leukemia) of 34.5%. For the same compound, the growth (MOLT-4 leukemia) was 18.6%, the growth (RPMI-8226 leukemia) was 22.4% and the growth (OVCAR-8 ovarian) was 9.9% (active). For the same compound, the growth (OVCAR-5 ovarian) was 48.5%, the growth (OVCAR-4 ovarian) was 29.6% and the growth (SK-OV-3 ovarian) was 78.6%. The growth (IGROV1 ovarian) was 21.4%, the growth (OVCAR-3 ovarian) was 8.96% (active) and the growth (HS 578T breast) was 34.8%. For the same compound, the growth (NCI/ADR-RES ovarian) was -1.1% (active).
CNc1nc2c(s1)C(c1cccc(F)c1)CC(=O)N2 (stereo unspecified) was tested, and the growth (SK-MEL-2 melanoma) was 100%, the growth (EKVX NSCLC) was 103% and the growth (SN12C renal) was 95.2%. For the same compound, the growth (UO-31 renal) was 84.6%, the growth (TK-10 renal) was 105% and the growth (ACHN renal) was 88.4%. The growth (CAKI-1 renal) was 87.6%, the growth (A498 renal) was 69% and the growth (CCRF-CEM leukemia) was 104%. For the same compound, the growth (MOLT-4 leukemia) was 103%, the growth (RPMI-8226 leukemia) was 106% and the growth (OVCAR-5 ovarian) was 97.1%. For the same compound, the growth (OVCAR-4 ovarian) was 107%, the growth (SK-OV-3 ovarian) was 100% and the growth (IGROV1 ovarian) was 107%. It also gave a growth (OVCAR-3 ovarian) of 99.1%, a growth (HS 578T breast) of 94.3% and a growth (NCI/ADR-RES ovarian) of 103%.
Cc1cc(=O)oc2cc(OC(=O)CN3CCN(C)CC3)ccc12 was tested, and the growth (SK-MEL-2 melanoma) was 106%, the growth (EKVX NSCLC) was 92.5% and the growth (SN12C renal) was 96.6%. For the same compound, the growth (UO-31 renal) was 92.8%, the growth (TK-10 renal) was 109% and the growth (ACHN renal) was 103%. The growth (CAKI-1 renal) was 85.8%, the growth (A498 renal) was 97.2% and the growth (CCRF-CEM leukemia) was 98.7%. The growth (MOLT-4 leukemia) was 101%, the growth (OVCAR-8 ovarian) was 103% and the growth (OVCAR-5 ovarian) was 101%. For the same compound, the growth (OVCAR-4 ovarian) was 96.6%, the growth (SK-OV-3 ovarian) was 107% and the growth (IGROV1 ovarian) was 115%. For the same compound, the growth (OVCAR-3 ovarian) was 105%, the growth (HS 578T breast) was 97.9% and the growth (NCI/ADR-RES ovarian) was 105%.
In the case of COc1ccc(/C=C/c2c(C(=O)/C=C/c3ccc(Cl)cc3)c(C)nc3ccccc23)cc1, the growth (SK-MEL-2 melanoma) is reported as 45.7%, the growth (EKVX NSCLC) is reported as 47.9% and the growth (SN12C renal) is reported as 17.2%. The growth (UO-31 renal) was -21.3% (active), the growth (TK-10 renal) was 56.2% and the growth (ACHN renal) was 13.5%. The growth (CAKI-1 renal) was 29.5%, the growth (A498 renal) was 39.6% and the growth (CCRF-CEM leukemia) was 5.29% (active). For the same compound, the growth (MOLT-4 leukemia) was 4.01% (active), the growth (OVCAR-8 ovarian) was 20.9% and the growth (OVCAR-5 ovarian) was 16.9%. It also gave a growth (OVCAR-4 ovarian) of 40.6%, a growth (SK-OV-3 ovarian) of 64.5% and a growth (IGROV1 ovarian) of 13.6%. For the same compound, the growth (OVCAR-3 ovarian) was -4.96% (active), the growth (HS 578T breast) was 34.4% and the growth (NCI/ADR-RES ovarian) was 12.4%.
Work on COc1ccc(/C=N/Nc2cc(=O)[nH]c3ccc(Cl)cc23)cc1 yielded a growth (SK-MEL-2 melanoma) of 48.8%, a growth (EKVX NSCLC) of 63.8% and a growth (SN12C renal) of 62.3%. The growth (UO-31 renal) was 94.7%, the growth (TK-10 renal) was 12.5% and the growth (ACHN renal) was 72.7%. It also gave a growth (CAKI-1 renal) of 86.2%, a growth (A498 renal) of 80.7% and a growth (CCRF-CEM leukemia) of 38.2%. For the same compound, the growth (MOLT-4 leukemia) was 30.4%, the growth (OVCAR-8 ovarian) was 69.1% and the growth (OVCAR-5 ovarian) was 95.1%. It also gave a growth (OVCAR-4 ovarian) of 43.1%, a growth (SK-OV-3 ovarian) of 95.2% and a growth (IGROV1 ovarian) of 75.7%. For the same compound, the growth (OVCAR-3 ovarian) was 11.8%, the growth (HS 578T breast) was 91.7% and the growth (NCI/ADR-RES ovarian) was 78%.
With C[C@H]1[C@H]2[C@H]3CC[C@@H]4[C@@]5(C)CC[C@H](O)C(C)(C)[C@@H]5CC[C@@]4(C)[C@]3(C)CC[C@]23CO[C@]1(C)[C@@H](C(=O)/C=C\c1cccnc1)C3 the growth (SK-MEL-2 melanoma) was 87.3%, the growth (EKVX NSCLC) was 101% and the growth (SN12C renal) was 62.7%. The growth (UO-31 renal) was 58.7%, the growth (TK-10 renal) was 31.9% and the growth (ACHN renal) was 41.6%. It also gave a growth (CAKI-1 renal) of 55.6%, a growth (A498 renal) of 72.9% and a growth (CCRF-CEM leukemia) of 30.8%. The growth (MOLT-4 leukemia) was 25.2%, the growth (RPMI-8226 leukemia) was 9.55% (active) and the growth (OVCAR-5 ovarian) was 121%. It also gave a growth (OVCAR-4 ovarian) of 49%, a growth (SK-OV-3 ovarian) of 77.8% and a growth (IGROV1 ovarian) of 80.6%. It also gave a growth (OVCAR-3 ovarian) of 46.7%, a growth (HS 578T breast) of 82% and a growth (NCI/ADR-RES ovarian) of 78.9%.
Compound CCOC(=O)/C=C1\S/C(=N\Nc2ccc([N+](=O)[O-])cc2[N+](=O)[O-])N(Cc2ccccc2)C1=O has a growth (SK-MEL-2 melanoma) of 102%, a growth (EKVX NSCLC) of 86.4% and a growth (SN12C renal) of 57.3%. The growth (UO-31 renal) was 66.4%, the growth (TK-10 renal) was 115% and the growth (ACHN renal) was 84.3%. The growth (CAKI-1 renal) was 81.1%, the growth (A498 renal) was 70.4% and the growth (CCRF-CEM leukemia) was 39.6%. For the same compound, the growth (MOLT-4 leukemia) was 67.5%, the growth (RPMI-8226 leukemia) was 7.78% (active) and the growth (OVCAR-8 ovarian) was 73.4%. The growth (OVCAR-5 ovarian) was 95%, the growth (SK-OV-3 ovarian) was 104% and the growth (IGROV1 ovarian) was 88.5%. The growth (OVCAR-3 ovarian) was 83.5%, the growth (HS 578T breast) was 84.3% and the growth (NCI/ADR-RES ovarian) was 75.2%.
